Most compounds without a hit are left out; they make up all but 4.6% or so of the library.
SKKanGAS inh – blocks kanamycin growth of S. pyogenes SKKanGAS strain; BacTiter-Glo, 6 h; inhibition, % at 7.5 µM; 300,000 compounds, 1.3% hits; AID 1662;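 active means mean replicate score, as percent of positive control median, at least 50; inconclusive means mean below 50 but one replicate at or above 50; inactive means mean and every replicate below 50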;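 further: strain carries kanamycin resistance gene driven by streptokinase promoter and grows in 40 µg/ml kanamycin; loss of luminescence reflects streptokinase promoter inhibition or plain growth inhibition; 0% = median of DMSO wells and 100% = positive control at its reference dose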
tim23-1 inh – inhibits growth of tim23-1 mutant yeast; inhibition, % at 20 µM; S. cerevisiae tim23-1 growth, BacTiter-Glo luminescence, 24 h; 330,000 compounds, 1.3% hits;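 active means growth inhibition of the mutant yeast at or above 50%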;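 further: temperature-sensitive mutant grown at 25 °C; plate controls were DMSO-treated mutant yeast for no effect and medium wells lacking yeast for full effect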
TIM10 inh – inhibits growth of TIM10 yeast strain; S. cerevisiae TIM10 strain growth, BacTiter-Glo luminescence, 24 h; inhibition, % at 10 µM; 330,000 compounds, 1.4% hits;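 active means inhibition of 40% or more at the single tested concentration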;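 further: wild-type TIM10 isogenic control strain grown at permissive 25 °C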
tim10-1 inh – growth inhibitors of tim10-1 mutant yeast; S. cerevisiae tim10-1 ts strain growth, BacTiter-Glo, 24 h; inhibition, % at 20 µM; 330,000 compounds, 2.2% hits; AID 463190;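 active means inhibition of at least 40%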;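 further: mutant grown at 25 °C; 0% = DMSO wells with yeast and 100% = wells holding no yeast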
NALP3 yeast inh – NALP3 inhibition in yeast; Yeast reconstituted NLRP3/ASC/caspase-1, beta-gal luminescence, 24 h; inhibition, % at 10 µM; 330,000 compounds, 0.39% hits;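 active means inhibition of 50% or more; inactive means inhibition below 50%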;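 further: plate controls were induced DMSO wells for no effect and uninduced yeast grown without galactose for full effect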
PfHsp90 yeast 2 – inhibits growth of yeast expressing Plasmodium falciparum Hsp90; inhibition, % at 9.4 µM; S. cerevisiae expressing PfHsp90, BacTiter-Glo ATP, 48 h; yeast lacking PDR1 and PDR3 efflux regulators; 310,000 compounds, 0.32% hits;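 active means every replicate shows inhibition above about 80%, whatever the replicate mean, limit read from the data; inconclusive means mean inhibition reaches the set limit but some replicate falls short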;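 further: 0% = DMSO neutral controls and 100% = 20 µM radicicol positive controls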
NALP3 confirm – confirmation of NALP3 inhibitors in yeast. AID 435006. inhibition, % at 10 µM. yeast expressing human NALP3, luminescence. 1,300 compounds, 81% hits. shares compounds with NALP3 yeast inh; in the data active means inhibition above about 48%
Casp1-ASC yeast – caspase-1-ASC yeast counter-screen hit; shares compounds with NALP3 yeast inh; yeast expressing Caspase-1-ASC, luminescence counter screen; inhibition, % at 10 µM; 1,000 compounds, 66% hits; AID 488784
NALP3 yeast rt – confirmation retest of NALP3 inhibitors in yeast | shares compounds with NALP3 yeast inh | yeast expressing human NALP3, luminescence read-out | inhibition, % at 10 µM | 1,000 compounds, 53% hits | AID 488794
* = called active by the depositor; ? = inconclusive; . = no result shown. Unless noted, no stated cut-off is given here; in the data, active means inhibition above about 50%; inactive means the rest.

SMILES	SKKanGAS inh	tim23-1 inh	TIM10 inh	tim10-1 inh	NALP3 yeast inh	PfHsp90 yeast 2	NALP3 confirm	Casp1-ASC yeast	NALP3 yeast rt
CCOC(=O)Cc1csc(NC(=O)c2cc(C)c(C)s2)n1	.	12	-34	-26	65*	-3	60*	79*	63*
Cc1onc(-c2ccccc2)c1C(=O)N(C)CC(=O)Nc1ccc(F)c(F)c1F	.	18	18	18	-3	.	.	.	.
CCCNc1nc(C)cc(-c2cc(C(=O)NC3CCCC3)on2)n1	-5	19	-4	-11	63*	-1	81*	51*	34
Cc1cc(C)cc(C(=O)Nc2nc3ccccc3[nH]2)c1	?	47	13	11	52*	-16	52*	61*	47
COc1ccc(/C=C/C(=O)NC(=S)Nc2ccccn2)cc1	5	18	8	10	13	-15	.	.	.
Cc1cccc(OC(C)C(=O)N2CCCN(C)CC2)c1C (stereo not drawn)	8	13	10	17	-6	1	.	.	.
NCCc1nnc(SCc2ccc(F)cc2)o1	-10	9	-13	-13	59*	0	74*	58*	61*
O=C(CN(C(=O)CNC(=O)c1ccco1)c1ccccc1F)NC1CCCCC1	0	16	-9	16	17	0	.	.	.
Cc1cccc(NS(=O)(=O)c2ccc(C(=O)N3CCN(c4ccccc4O)CC3)cc2)c1C	6	13	8	3	6	-9	.	.	.
NCCNC(=O)c1c(O)c2cccc3c2n(c1=O)CCC3	5	41	33	-14	61*	5	75*	51*	46
O=C(NNC(=S)NC(=O)c1ccc(Br)cc1)c1ccc([N+](=O)[O-])cc1	100*	30	8	-2	53*	-16	37	37	54*
N#Cc1nc(COc2ccccc2)oc1N1CCCC1	7	8	-22	3	75*	3	49*	79*	64*
O=C(Nc1ccc(-c2nc3cccnc3s2)cc1)c1ccco1	0	32	-15	-52	51*	29	72*	46	48
Cc1nc2sc(-c3ccccc3)cc2c(=O)n1-n1cccc1	-8	-3	-4	4	52*	14	71*	58*	44
COc1cc2c(cc1OC)C(c1cccs1)NCC2 (stereo not drawn)	8	-1	-9	-12	14	12	.	.	.
COc1cc(-c2c(C#N)c(N)nc3c2CCCC3)ccc1O	-1	16	5	8	-2	-8	.	.	.
Cc1cccc2sc(N(CCCN(C)C)C(=O)c3sc4ccccc4c3Cl)nc12	.	11	16	20	23	6	.	.	.
CCN(CC)CCC(c1ccc2c(c1)OCO2)c1c(O)cc(OC)cc1OC (stereo not drawn)	7	0	-4	-13	7	8	.	.	.
COc1cc(OC)cc(-c2cc3cc4c(cc3cn2)OCO4)c1	.	21	11	14	56*	-33	56*	50	43
COc1cc(/C=N/NC(=O)c2ccncc2)ccc1OC(=O)c1ccccc1Cl	-5	-7	22	27	4	-5	.	.	.
COc1ccc(NC(=O)c2cc3ccccc3o2)cc1	-5	40	12	-11	55*	-1	79*	66*	61*
CC(C)(C)C(=O)Nc1ccc(N=Nc2ccccc2)cc1	5	7	25	17	53*	13	65*	50	39
Cc1cc(Br)c(Oc2cc(NN3CCCCC3)c([N+](=O)[O-])cc2[N+](=O)[O-])c(Br)c1	.	.	.	.	.	-12	.	.	.
CC(=O)c1c(C)[nH]c(C(=O)COC(=O)c2ccc(Cl)nc2)c1C	.	2	-6	8	17	-11	.	.	.
O=C(Nc1ccccc1N1CCN(C(=O)c2ccccc2)CC1)c1ccccc1Cl	?	8	2	8	-10	19	.	.	.
